Results published in PubChem BioAssay AID1159580 (chemical genetic matrix, 2015).
Hit rate of the full screen: of about 5,500 compounds, about 2,000 (36%) were called active. Inconclusive results (about 18%) are left out. No stated cut-off is given here; in the data, active means normalized growth mostly below about 0.91 (no sharp cut-off); inconclusive means no clear call, values can overlap the other calls; inactive means mostly above about 0.92. Some of the results follow.

Assay: chemical genetic growth profiling, strain panel (AID 1159580);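 further: tested at 20 µM; growth read once vehicle control cultures reached saturation at 30 °C; 1 = growth at the plate median or of vehicle wells; lower values mean less growth of the strain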
Settings: growth OD

Measured: normalized growth

COc1cccc2c1cc([N+](=O)[O-])c1c(C(=O)O)cc3c(c12)OCO3
inactive: S. cerevisiae deletion strains, locus YJR066W, strain TOR1, active compounds read low 0.912 | S. cerevisiae deletion strains, locus YJR075W, strain HOC1, active compounds read low 1.04 | S. cerevisiae deletion strains, locus YKL009W, strain mrt4, active compounds read low 0.967 | S. cerevisiae deletion strains, locus YKL068W, active compounds read low 1.01 | S. cerevisiae deletion strains, locus YKL085W, strain MDH1 (second series), active compounds read low 0.999 | S. cerevisiae deletion strains, locus YKL085W, strain MDH1, active compounds read low 0.999 | S. cerevisiae deletion strains, locus YKL160W, strain elf1, active compounds read low 1.01 | S. cerevisiae deletion strains, locus YKL190W, strain CNB1, active compounds read low 1.02 | S. cerevisiae deletion strains, locus YKR001C, strain vps1, active compounds read low 1.03 | S. cerevisiae deletion strains, locus YKR026C, strain gcn3, active compounds read low 1.02 | S. cerevisiae deletion strains, locus YKR091W, strain srl3, active compounds read low 1.02 | S. cerevisiae deletion strains, locus YLL001W, strain dnm1, active compounds read low 1.01 | S. cerevisiae deletion strains, locus YLL026W, active compounds read low 1.01 | S. cerevisiae deletion strains, locus YLL041C, strain sdh2, active compounds read low 1.01 | S. cerevisiae deletion strains, locus YLR027C, strain aat2, active compounds read low 1.02 | S. cerevisiae deletion strains, locus YLR039C, strain RIC1, active compounds read low 1.06 | S. cerevisiae deletion strains, locus YLR058C, strain SHM2, active compounds read low 1.01 | S. cerevisiae deletion strains, locus YLR102C, strain apc9, active compounds read low 1.02 | S. cerevisiae deletion strains, locus YLR113W, strain HOG1, active compounds read low 0.971 | S. cerevisiae deletion strains, locus YLR221C, strain rsa3, active compounds read low 1.02 | S. cerevisiae deletion strains, locus YLR258W, strain gsy2, active compounds read low 1.03 | S. cerevisiae deletion strains, locus YLR262C, strain YPT6 (second series), active compounds read low 1 | S. cerevisiae deletion strains, locus YLR262C, strain YPT6, active compounds read low 1.07 | S. cerevisiae deletion strains, locus YLR268W, strain sec22, active compounds read low 1.06 | S. cerevisiae deletion strains, locus YLR320W, strain mms22, active compounds read low 1.02 | S. cerevisiae deletion strains, locus YLR330W, strain CHS5, active compounds read low 1.02 | S. cerevisiae deletion strains, locus YLR342W, strain FKS1 (second series), active compounds read low 0.989 | S. cerevisiae deletion strains, locus YLR342W, strain FKS1, active compounds read low 1.04 | S. cerevisiae deletion strains, locus YLR357W, strain rsc2, active compounds read low 1.01 | S. cerevisiae deletion strains, locus YLR370C, strain arc18, active compounds read low 1.03 | S. cerevisiae deletion strains, locus YLR371W, strain rom2, active compounds read low 1.03 | S. cerevisiae deletion strains, locus YLR384C, strain iki3, active compounds read low 1 | S. cerevisiae deletion strains, locus YLR418C, strain cdc73, active compounds read low 1.01 | S. cerevisiae deletion strains, locus YML016C, strain PPZ1, active compounds read low 1.01 | S. cerevisiae deletion strains, locus YML032C, strain rad52, active compounds read low 0.99 | S. cerevisiae deletion strains, locus YML120C, strain ndi1, active compounds read low 1.02 | S. cerevisiae deletion strains, locus YML124C, strain tub3, active compounds read low 1.01 | S. cerevisiae deletion strains, locus YMR058W, strain fet3, active compounds read low 1.02 | S. cerevisiae deletion strains, locus YMR078C, strain ctf18, active compounds read low 1.02 | S. cerevisiae deletion strains, locus YMR125W, strain sto1, active compounds read low 1.03 | S. cerevisiae deletion strains, locus YMR129W, active compounds read low 1.02 | S. cerevisiae deletion strains, locus YMR205C, strain PFK2, active compounds read low 1.05 | S. cerevisiae deletion strains, locus YMR223W, strain ubp8, active compounds read low 1.01 | S. cerevisiae deletion strains, locus YMR231W, strain pep5, active compounds read low 1.03 | S. cerevisiae deletion strains, locus YMR307W, strain GAS1, active compounds read low 0.988 | S. cerevisiae deletion strains, locus YNL067W, strain RPL9B, active compounds read low 1.04 | S. cerevisiae deletion strains, locus YNL071W, strain lat1, active compounds read low 1.02 | S. cerevisiae deletion strains, locus YNL183C, strain NPR1, active compounds read low 0.917 | S. cerevisiae deletion strains, locus YNL209W, strain ssb2, active compounds read low 1.02 | S. cerevisiae deletion strains, locus YNL233W, strain BNI4, active compounds read low 1.03 | S. cerevisiae deletion strains, locus YNL248C, strain rpa49, active compounds read low 1.01 | S. cerevisiae deletion strains, locus YNL250W, strain rad50, active compounds read low 1.01 | S. cerevisiae deletion strains, locus YNL271C, strain bni1, active compounds read low 1.01 | S. cerevisiae deletion strains, locus YNL298W, strain CLA4, active compounds read low 0.97 | S. cerevisiae deletion strains, locus YNL307C, strain MCK1, active compounds read low 1.03 | S. cerevisiae deletion strains, locus YNL322C, strain KRE1 (second series), active compounds read low 1.01 | S. cerevisiae deletion strains, locus YNL322C, strain KRE1, active compounds read low 1 | S. cerevisiae deletion strains, locus YNR049C, strain mso1, active compounds read low 1.02 | S. cerevisiae deletion strains, locus YNR052C, strain pop2, active compounds read low 1 | S. cerevisiae deletion strains, locus YOL006C, strain TOP1, active compounds read low 1.09 | S. cerevisiae deletion strains, locus YOL012C, strain htz1 1.07 | S. cerevisiae deletion strains, locus YOL147C, strain pex11, active compounds read low 1.01 | S. cerevisiae deletion strains, locus YOR001W, strain rrp6, active compounds read low 1.01 | S. cerevisiae deletion strains, locus YOR061W, strain CKA2, active compounds read low 1.02 | S. cerevisiae deletion strains, locus YOR069W, strain VPS5, active compounds read low 1.01 | S. cerevisiae deletion strains, locus YOR070C, strain gyp1, active compounds read low 1.01 | S. cerevisiae deletion strains, locus YOR080W, strain dia2, active compounds read low 1.02 | S. cerevisiae deletion strains, locus YOR083W, strain WHI5, active compounds read low 1 | S. cerevisiae deletion strains, locus YOR106W, strain vam3, active compounds read low 1.01 | S. cerevisiae deletion strains, locus YOR136W, strain idh2, active compounds read low 1.02 | S. cerevisiae deletion strains, locus YOR144C, strain elg1, active compounds read low 1.01 | S. cerevisiae deletion strains, locus YOR184W, strain ser1, active compounds read low 1 | S. cerevisiae deletion strains, locus YOR231W, strain MKK1, active compounds read low 0.928 | S. cerevisiae deletion strains, locus YOR265W, strain rbl2, active compounds read low 1.01 | S. cerevisiae deletion strains, locus YOR270C, strain vph1, active compounds read low 1.04 | S. cerevisiae deletion strains, locus YOR290C, strain snf2, active compounds read low 0.995 | S. cerevisiae deletion strains, locus YOR316C, strain cot1, active compounds read low 1.02 | S. cerevisiae deletion strains, locus YPL051W, strain arl3, active compounds read low 1.01 | S. cerevisiae deletion strains, locus YPL055C, strain LGE1, active compounds read low 1.04 | S. cerevisiae deletion strains, locus YPL078C, strain atp4, active compounds read low 1.01 | S. cerevisiae deletion strains, locus YPL106C, strain sse1, active compounds read low 1.03 | S. cerevisiae deletion strains, locus YPL240C, strain hsp82, active compounds read low 1.01 | S. cerevisiae deletion strains, locus YPL241C, strain CIN2, active compounds read low 1.01 | S. cerevisiae deletion strains, locus YPL256C, strain CLN2, active compounds read low 0.926 | S. cerevisiae deletion strains, locus YPR119W, strain clb2, active compounds read low 1.02 | S. cerevisiae deletion strains, locus YPR141C, strain kar3, active compounds read low 1.02 | S. cerevisiae deletion strains, locus YPR163C, strain tif3, active compounds read low 1.02 | S. cerevisiae deletion strains, locus YPR167C, strain met16, active compounds read low 1.02 | S. cerevisiae deletion strains, strain wtn01, active compounds read low 1.05 | S. cerevisiae strains, strain wild type, active compounds read low 1.02
